According to article PMC7862700, “An all-to-all approach to the identification of sequence-specific readers for epigenetic DNA modifications on cytosine”:

Tests used:
Experiment in all cases: DAPPL (digital affinity profiling via proximity ligation, sequencing); 10 mM Tris-HCl pH 7.5, 50 mM NaCl, 1 mM DTT, 4% glycerol, room temperature, 30 min; GST-TFs on glutathione beads, 16-mer random dsDNA library, 0.1% formaldehyde crosslink after washing; high values mean tight binding
FEV = biological target: T1, FEV (Homo sapiens, UniProt Q99581 1-238); conditions: protein: recombinant; tags: N-terminal GST; dsDNA, one strand shown
T1 sequence: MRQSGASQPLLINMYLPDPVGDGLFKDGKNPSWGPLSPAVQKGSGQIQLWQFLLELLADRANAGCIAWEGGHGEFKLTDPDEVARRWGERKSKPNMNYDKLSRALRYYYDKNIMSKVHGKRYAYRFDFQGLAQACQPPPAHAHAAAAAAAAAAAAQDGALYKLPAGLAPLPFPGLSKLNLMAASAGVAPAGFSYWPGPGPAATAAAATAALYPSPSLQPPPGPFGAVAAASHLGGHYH
Method in brief: (§1)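 The binding signal reported is, for every hexamer, its read frequency for a factor over its read frequency for the tag-only sample. Reads came from pools of yeast-expressed, GST-fused human transcription factors on glutathione beads, barcoded with DNA and mixed with that sample, which were incubated with 200 nmole of a random double-stranded 16-mer DNA library in Tris/NaCl/DTT/glycerol buffer at room temperature for 30 min. After washing, the pools were crosslinked with 0.1% formaldehyde, proximity-ligated with BsaI/T4 ligase for 1 h at 37 °C, PCR-amplified and sequenced on an Illumina NextSeq500.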

ETV5 = ETV5 (Homo sapiens, UniProt P41161 1-510); conditions: protein: recombinant; tags: N-terminal GST; dsDNA, one strand shown
ETV5, sequence (P41161 whole entry): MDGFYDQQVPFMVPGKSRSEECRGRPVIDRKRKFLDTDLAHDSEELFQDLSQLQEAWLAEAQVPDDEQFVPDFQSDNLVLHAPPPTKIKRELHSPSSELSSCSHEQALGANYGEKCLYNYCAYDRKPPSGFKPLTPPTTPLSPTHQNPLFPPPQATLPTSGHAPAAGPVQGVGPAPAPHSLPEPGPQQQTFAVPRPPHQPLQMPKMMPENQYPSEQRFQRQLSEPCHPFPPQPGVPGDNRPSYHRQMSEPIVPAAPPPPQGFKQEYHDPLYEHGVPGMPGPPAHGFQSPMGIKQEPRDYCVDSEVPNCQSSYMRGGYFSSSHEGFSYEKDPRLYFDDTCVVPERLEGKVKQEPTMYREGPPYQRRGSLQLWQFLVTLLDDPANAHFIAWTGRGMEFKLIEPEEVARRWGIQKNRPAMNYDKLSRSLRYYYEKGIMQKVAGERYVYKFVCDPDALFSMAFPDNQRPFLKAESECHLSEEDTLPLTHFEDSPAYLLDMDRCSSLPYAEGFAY
Method in brief: as §1

HSF1 = HSF1 (Homo sapiens, UniProt Q00613 1-529); conditions: protein: recombinant; tags: N-terminal GST; chain copies: 3; dsDNA, one strand shown
HSF1, sequence (Q00613 whole entry): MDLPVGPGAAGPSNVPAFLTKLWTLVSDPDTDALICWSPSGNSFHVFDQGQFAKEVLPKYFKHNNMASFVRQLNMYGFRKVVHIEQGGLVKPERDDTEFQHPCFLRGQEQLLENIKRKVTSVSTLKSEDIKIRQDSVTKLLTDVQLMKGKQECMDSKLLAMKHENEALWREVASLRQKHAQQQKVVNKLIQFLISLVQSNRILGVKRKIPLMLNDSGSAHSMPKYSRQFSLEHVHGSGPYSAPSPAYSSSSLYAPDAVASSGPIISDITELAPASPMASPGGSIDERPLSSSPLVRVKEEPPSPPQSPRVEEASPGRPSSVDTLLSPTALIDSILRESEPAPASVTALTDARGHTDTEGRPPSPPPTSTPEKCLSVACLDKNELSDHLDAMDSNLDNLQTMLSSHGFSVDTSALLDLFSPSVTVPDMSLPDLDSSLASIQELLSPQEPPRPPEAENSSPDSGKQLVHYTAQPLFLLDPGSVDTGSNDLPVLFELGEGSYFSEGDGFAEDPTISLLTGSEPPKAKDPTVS
Method in brief: as §1

SPIC = biological target: T2, SPIC (Homo sapiens, UniProt Q8N5J4 1-248); conditions: protein: recombinant; tags: N-terminal GST; dsDNA, one strand shown
T2 sequence: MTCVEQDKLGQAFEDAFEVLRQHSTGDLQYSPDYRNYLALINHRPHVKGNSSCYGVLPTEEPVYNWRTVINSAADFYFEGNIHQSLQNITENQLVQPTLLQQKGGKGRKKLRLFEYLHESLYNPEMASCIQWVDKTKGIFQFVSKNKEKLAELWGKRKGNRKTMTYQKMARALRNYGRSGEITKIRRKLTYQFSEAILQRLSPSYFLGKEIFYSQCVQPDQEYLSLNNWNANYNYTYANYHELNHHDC
Method in brief: as §1

ELF4 = ELF4 (Homo sapiens, UniProt Q99607 1-663); conditions: protein: recombinant; tags: N-terminal GST; dsDNA, one strand shown
ELF4, sequence (Q99607 whole entry): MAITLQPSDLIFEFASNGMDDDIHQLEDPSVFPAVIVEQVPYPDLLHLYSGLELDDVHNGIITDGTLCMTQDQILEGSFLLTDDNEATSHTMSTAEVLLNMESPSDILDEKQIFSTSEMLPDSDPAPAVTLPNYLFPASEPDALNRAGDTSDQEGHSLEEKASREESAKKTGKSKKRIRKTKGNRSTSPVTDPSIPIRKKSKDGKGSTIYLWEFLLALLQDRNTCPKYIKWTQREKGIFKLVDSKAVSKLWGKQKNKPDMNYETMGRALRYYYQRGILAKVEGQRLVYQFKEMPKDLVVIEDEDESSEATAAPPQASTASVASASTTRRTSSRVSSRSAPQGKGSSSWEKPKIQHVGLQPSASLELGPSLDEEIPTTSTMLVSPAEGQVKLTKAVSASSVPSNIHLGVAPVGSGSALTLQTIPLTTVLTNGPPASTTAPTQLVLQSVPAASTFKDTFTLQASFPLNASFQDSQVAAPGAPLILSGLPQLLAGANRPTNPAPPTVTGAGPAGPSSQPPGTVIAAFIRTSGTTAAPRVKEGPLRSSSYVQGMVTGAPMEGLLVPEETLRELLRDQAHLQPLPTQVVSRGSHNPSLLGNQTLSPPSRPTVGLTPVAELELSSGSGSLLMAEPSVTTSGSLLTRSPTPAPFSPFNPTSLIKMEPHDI
Method in brief: as §1

ELK4 = biological target: T3, ELK4 (Homo sapiens, UniProt P28324-2 1-405); conditions: protein: recombinant; tags: N-terminal GST; dsDNA, one strand shown
T3 sequence: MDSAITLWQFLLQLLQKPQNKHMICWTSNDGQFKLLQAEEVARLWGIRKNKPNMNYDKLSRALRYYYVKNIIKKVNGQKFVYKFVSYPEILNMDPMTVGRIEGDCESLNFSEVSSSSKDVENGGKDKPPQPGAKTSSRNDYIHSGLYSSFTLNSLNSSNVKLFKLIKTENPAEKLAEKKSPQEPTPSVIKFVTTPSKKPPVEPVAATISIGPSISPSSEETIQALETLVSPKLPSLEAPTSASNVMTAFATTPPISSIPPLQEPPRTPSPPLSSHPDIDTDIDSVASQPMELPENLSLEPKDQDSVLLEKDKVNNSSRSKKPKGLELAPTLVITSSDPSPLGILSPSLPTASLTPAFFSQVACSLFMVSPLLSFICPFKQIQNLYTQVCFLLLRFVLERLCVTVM
Method in brief: as §1

ETV2 = biological target: T4, ETV2 (Homo sapiens, UniProt O00321 1-342); conditions: protein: recombinant; tags: N-terminal GST; dsDNA, one strand shown
T4 sequence: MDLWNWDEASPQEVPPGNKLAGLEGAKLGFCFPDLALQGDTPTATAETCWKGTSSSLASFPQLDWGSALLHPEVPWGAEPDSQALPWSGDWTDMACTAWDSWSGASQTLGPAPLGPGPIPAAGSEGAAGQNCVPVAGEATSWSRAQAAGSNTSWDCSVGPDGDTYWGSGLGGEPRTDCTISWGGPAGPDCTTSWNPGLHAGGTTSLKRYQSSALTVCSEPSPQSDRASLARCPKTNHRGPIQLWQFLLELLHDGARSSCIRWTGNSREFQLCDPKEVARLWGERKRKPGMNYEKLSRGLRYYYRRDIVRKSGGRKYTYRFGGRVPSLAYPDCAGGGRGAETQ
Method in brief: as §1

ELF3 = biological target: T5, ELF3 (Homo sapiens, UniProt P78545 1-371); conditions: protein: recombinant; tags: N-terminal GST; dsDNA, one strand shown
T5 sequence: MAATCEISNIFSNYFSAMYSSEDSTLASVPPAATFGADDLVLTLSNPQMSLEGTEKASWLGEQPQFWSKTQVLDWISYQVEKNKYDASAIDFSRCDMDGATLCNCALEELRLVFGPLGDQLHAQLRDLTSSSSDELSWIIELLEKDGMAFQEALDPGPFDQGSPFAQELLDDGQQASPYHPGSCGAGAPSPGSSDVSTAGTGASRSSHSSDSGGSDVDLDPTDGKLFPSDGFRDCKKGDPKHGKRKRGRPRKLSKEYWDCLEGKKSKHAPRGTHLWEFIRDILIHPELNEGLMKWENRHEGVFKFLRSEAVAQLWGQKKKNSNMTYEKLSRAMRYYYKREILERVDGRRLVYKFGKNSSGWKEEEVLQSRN
Method in brief: as §1

CRX = CRX (Homo sapiens, UniProt O43186 1-299); conditions: protein: recombinant; tags: N-terminal GST; dsDNA, one strand shown
CRX, sequence (O43186 whole entry): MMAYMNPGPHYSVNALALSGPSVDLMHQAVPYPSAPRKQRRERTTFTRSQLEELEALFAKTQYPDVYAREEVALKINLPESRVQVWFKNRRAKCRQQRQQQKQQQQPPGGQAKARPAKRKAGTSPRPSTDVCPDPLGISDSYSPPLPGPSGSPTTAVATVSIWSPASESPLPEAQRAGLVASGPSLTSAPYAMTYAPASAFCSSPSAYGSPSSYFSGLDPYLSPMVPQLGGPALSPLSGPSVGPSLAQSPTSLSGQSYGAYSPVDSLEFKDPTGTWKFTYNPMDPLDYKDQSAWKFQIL
Method in brief: as §1

ETV1 = ETV1 (Homo sapiens, UniProt P50549 1-477); conditions: protein: recombinant; tags: N-terminal GST; dsDNA, one strand shown
ETV1, sequence (P50549 whole entry): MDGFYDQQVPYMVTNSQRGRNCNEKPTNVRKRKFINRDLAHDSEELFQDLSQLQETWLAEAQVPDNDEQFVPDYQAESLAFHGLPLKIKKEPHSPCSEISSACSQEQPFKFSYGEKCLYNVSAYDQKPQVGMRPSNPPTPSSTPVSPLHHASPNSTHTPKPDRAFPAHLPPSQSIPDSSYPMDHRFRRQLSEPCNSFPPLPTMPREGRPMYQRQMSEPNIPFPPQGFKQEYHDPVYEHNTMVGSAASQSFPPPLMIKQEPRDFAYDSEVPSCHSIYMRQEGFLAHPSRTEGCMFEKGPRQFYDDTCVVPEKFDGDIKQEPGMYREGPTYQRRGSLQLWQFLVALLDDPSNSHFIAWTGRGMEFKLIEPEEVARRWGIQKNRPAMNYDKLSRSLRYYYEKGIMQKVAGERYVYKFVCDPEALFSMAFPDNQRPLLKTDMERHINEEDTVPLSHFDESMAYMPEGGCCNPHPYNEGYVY
Method in brief: as §1

ERF = biological target: T6, ERF (Homo sapiens, UniProt P50548 1-548); conditions: protein: recombinant; tags: N-terminal GST; dsDNA, one strand shown
T6 sequence: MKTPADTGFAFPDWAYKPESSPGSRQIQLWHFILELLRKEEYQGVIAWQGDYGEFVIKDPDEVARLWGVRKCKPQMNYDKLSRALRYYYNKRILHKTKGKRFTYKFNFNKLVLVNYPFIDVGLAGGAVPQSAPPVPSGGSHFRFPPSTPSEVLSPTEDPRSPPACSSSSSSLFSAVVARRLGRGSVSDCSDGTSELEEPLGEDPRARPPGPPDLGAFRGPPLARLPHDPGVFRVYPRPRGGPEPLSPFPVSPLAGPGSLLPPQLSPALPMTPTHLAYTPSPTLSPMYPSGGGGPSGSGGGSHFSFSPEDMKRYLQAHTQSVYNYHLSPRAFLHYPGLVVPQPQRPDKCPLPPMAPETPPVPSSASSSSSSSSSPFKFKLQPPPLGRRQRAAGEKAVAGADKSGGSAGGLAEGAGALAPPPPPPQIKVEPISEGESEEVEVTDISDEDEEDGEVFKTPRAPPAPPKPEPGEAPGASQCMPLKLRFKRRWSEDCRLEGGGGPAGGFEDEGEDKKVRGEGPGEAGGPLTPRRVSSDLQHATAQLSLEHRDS
Method in brief: as §1

ETV3L = biological target: T7, ETV3L (Homo sapiens, UniProt Q6ZN32 1-361); conditions: protein: recombinant; tags: N-terminal GST; dsDNA, one strand shown
T7 sequence: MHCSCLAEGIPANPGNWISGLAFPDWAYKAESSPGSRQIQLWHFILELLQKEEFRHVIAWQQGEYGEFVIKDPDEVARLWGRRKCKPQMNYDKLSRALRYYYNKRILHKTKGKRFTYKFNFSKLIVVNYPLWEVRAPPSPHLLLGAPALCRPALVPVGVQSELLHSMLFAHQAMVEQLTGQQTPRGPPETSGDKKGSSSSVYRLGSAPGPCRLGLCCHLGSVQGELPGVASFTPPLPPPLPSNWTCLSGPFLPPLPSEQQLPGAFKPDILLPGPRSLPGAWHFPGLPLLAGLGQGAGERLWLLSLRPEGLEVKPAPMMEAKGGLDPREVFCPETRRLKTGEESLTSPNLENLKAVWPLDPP
Method in brief: as §1

ETS2 = biological target: T8, ETS2 (Homo sapiens, UniProt P15036 1-469); conditions: protein: recombinant; tags: N-terminal GST; dsDNA, one strand shown
T8 sequence: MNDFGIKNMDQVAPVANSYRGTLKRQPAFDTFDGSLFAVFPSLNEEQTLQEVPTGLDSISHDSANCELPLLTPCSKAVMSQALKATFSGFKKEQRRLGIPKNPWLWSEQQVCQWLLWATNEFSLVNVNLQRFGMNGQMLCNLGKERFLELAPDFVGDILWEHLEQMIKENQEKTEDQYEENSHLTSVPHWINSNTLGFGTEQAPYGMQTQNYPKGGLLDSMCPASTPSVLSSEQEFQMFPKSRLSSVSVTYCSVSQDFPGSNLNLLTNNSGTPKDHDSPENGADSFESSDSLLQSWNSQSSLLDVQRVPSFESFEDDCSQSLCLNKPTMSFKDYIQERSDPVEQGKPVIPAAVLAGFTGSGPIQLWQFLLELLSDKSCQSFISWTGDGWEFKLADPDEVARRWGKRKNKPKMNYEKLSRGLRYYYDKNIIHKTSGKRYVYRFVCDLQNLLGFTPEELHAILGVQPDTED
Method in brief: as §1

SPDEF = biological target: T9, SPDEF (Homo sapiens, UniProt O95238 1-335); conditions: protein: recombinant; tags: N-terminal GST; dsDNA, one strand shown
T9 sequence: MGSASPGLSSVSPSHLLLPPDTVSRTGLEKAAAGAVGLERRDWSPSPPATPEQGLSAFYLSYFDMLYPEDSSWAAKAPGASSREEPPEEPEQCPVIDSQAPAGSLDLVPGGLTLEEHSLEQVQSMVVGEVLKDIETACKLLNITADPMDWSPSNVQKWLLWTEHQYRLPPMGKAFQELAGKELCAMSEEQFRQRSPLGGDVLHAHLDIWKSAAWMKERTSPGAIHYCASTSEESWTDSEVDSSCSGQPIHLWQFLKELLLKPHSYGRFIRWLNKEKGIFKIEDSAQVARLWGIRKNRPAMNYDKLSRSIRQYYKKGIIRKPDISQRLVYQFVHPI
Method in brief: as §1

ETV7 = biological target: T10, ETV7 (Homo sapiens, UniProt Q9Y603 1-341); conditions: protein: recombinant; tags: N-terminal GST; dsDNA, one strand shown
T10 sequence: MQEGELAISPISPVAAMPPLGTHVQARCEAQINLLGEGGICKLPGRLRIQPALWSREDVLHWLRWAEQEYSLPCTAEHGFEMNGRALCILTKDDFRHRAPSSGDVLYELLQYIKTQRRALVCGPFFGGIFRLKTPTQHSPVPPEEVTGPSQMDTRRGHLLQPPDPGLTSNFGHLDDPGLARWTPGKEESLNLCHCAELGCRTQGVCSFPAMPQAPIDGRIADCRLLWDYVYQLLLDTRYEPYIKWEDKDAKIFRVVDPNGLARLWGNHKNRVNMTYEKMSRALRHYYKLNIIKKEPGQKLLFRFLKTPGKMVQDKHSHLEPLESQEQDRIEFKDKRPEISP
Method in brief: as §1

ELF5 = biological target: T11, ELF5 (Homo sapiens, UniProt Q9UKW6-2 1-255); conditions: protein: recombinant; tags: N-terminal GST; dsDNA, one strand shown
T11 sequence: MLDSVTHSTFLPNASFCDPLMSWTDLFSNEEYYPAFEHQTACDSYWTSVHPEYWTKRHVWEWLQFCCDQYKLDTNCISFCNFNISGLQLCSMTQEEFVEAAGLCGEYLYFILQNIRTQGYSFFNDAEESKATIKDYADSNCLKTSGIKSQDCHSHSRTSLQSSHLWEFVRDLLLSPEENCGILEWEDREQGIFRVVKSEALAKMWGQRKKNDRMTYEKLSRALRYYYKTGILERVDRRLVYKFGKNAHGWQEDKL
Method in brief: as §1

ETV3 = biological target: T12, ETV3 (Homo sapiens, UniProt P41162-2 1-143); conditions: protein: recombinant; tags: N-terminal GST; dsDNA, one strand shown
T12 sequence: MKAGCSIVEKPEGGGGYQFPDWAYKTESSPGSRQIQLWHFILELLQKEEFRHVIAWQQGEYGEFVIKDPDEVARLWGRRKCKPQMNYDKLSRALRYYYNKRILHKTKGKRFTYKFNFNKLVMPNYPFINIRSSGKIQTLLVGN
Method in brief: as §1

ETV6 = ETV6 (Homo sapiens, UniProt P41212 1-452); conditions: protein: recombinant; tags: N-terminal GST; dsDNA, one strand shown
ETV6, sequence (P41212 whole entry): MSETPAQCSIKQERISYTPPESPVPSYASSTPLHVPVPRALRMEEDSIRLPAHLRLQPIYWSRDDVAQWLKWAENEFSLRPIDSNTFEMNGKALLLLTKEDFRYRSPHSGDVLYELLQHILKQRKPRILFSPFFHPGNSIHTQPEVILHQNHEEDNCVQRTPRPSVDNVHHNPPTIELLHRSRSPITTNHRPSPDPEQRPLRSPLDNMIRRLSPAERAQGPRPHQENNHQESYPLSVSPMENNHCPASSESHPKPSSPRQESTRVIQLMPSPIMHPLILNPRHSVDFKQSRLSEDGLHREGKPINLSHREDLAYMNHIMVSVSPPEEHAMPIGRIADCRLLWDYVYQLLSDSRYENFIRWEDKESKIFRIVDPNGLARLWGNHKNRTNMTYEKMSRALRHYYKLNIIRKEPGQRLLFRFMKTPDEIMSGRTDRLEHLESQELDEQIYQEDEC
Method in brief: as §1

ATGGTA
binding signal (FEV): 1.17 fold enrichment (6-mer frequency, TF over GST control)
binding signal (ETV5): 1.43 fold enrichment (6-mer frequency, TF over GST control)
binding signal (HSF1): 1.21 fold enrichment (6-mer frequency, TF over GST control)
binding signal (SPIC): 1.31 fold enrichment (6-mer frequency, TF over GST control)
binding signal (ELF4): 1.31 fold enrichment (6-mer frequency, TF over GST control)
binding signal (ELK4): 1.49 fold enrichment (6-mer frequency, TF over GST control)
binding signal (ETV2): 1.45 fold enrichment (6-mer frequency, TF over GST control)
binding signal (ELF3): 1.48 fold enrichment (6-mer frequency, TF over GST control)
binding signal (CRX): 1.33 fold enrichment (6-mer frequency, TF over GST control)
binding signal (ETV1): 1.47 fold enrichment (6-mer frequency, TF over GST control)
binding signal (ERF): 1.38 fold enrichment (6-mer frequency, TF over GST control)
binding signal (ETV3L): 1.35 fold enrichment (6-mer frequency, TF over GST control)
binding signal (ETS2): 1.37 fold enrichment (6-mer frequency, TF over GST control)
binding signal (SPDEF): 1.31 fold enrichment (6-mer frequency, TF over GST control)
binding signal (ETV7): 1.48 fold enrichment (6-mer frequency, TF over GST control)
binding signal (ELF5): 1.39 fold enrichment (6-mer frequency, TF over GST control)
binding signal (ETV3): 1.35 fold enrichment (6-mer frequency, TF over GST control)
binding signal (ETV6): 1.31 fold enrichment (6-mer frequency, TF over GST control)
